Where a name gives a salt, the structure may show the parent alone.
What follows are compounds tested on Danio rerio larvae Tg(actc1b:ZsGreen-LC3), 3 dpf (assay: LC3 puncta relative area vs vehicle, with NH4Cl (autophagic flux) (log2 fold change); higher = more autophagy). Conditions: 10 µM; treatment time 16 h; NH4Cl: + 100 mM, 4 h.
Description: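 Transgenic Tg(actc1b:ZsGreen-map1lc3) zebrafish larvae (2 dpf) were treated for 16 h with Tocris library compounds at 10 µM (n = 12 larvae per compound). Skeletal-muscle LC3 puncta area relative to body area was measured by high-content confocal imaging before and after 4 h of 100 mM NH4Cl (autophagic flux), normalised to vehicle (DMSO), and reported as log2 fold change.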

Compound	LC3 puncta (log2)
COC(=O)/C=C/c1cc(O)ccc1O [Methyl 2,5-dihydroxycinnamate]	0.332
NC(=O)Nc1sc(-c2ccc(F)cc2)cc1C(N)=O	0.588
O=C1CC2(CCCC2)CC(=O)N1CCCCNCC1COc2ccccc2O1 (stereo not given)	-0.368
Nc1nc2ccc(OC(F)(F)F)cc2s1 [Riluzole]	0.631
O=C(O)C1=CCNCC1 [Isoguvacine hydrochloride]	0.468
c1ccc(N2CCN(CCCOc3ccc4c(c3)OCO4)CC2)cc1 [BP 554 maleate]	0.422
CC(C)NC[C@H](O)COc1ccc(CC(N)=O)cc1 [(S)-(-)-Atenolol]	0.611
O=C(O)C=C1CCCc2ccccc2C1O (stereo not given)	-0.285
O=C(OCCN1CCCCC1)c1c[nH]c2ccccc12	0.6
NC(C(=O)O)c1cc(O)cc(O)c1 (racemic)	0.022
O=C1c2ccccc2CCC1CNCCc1ccc(O)cc1 (stereo not given) [HEAT hydrochloride]	0.616
O=c1nc2ccccc2c2n1CC(CN1CCN(c3ccccc3)CC1)N2 (stereo not given)	0.259
CCC(C)N(C)C(=O)c1cc2ccccc2c(-c2ccccc2Cl)n1 (stereo not given)	0.363
N=C(N)S/C=C\C(=O)O [ZAPA sulfate]	0.0813
CC(CCc1ccc(O)cc1)NCCc1ccc(O)c(O)c1 (stereo not given) [Dobutamine hydrochloride]	0.472
CCCC[C@@H](C=O)NC(=O)[C@H](CC(C)C)NC(=O)OCc1ccccc1 [Calpeptin]	1.29
CC12CC3CC(C)(C1)CC(N)(C3)C2 [Memantine hydrochloride]	0.723
NS(=O)(=O)c1cc2c(cc1Cl)NC(C1CC3C=CC1C3)NS2(=O)=O (stereo not given) [Cyclothiazide]	0.416
O=C(NCCCN1CCCCCC1)C(c1ccccc1)C1CCCCC1 (stereo not given)	-0.114
CC(=O)N[C@@H](Cc1c[nH]c2ccccc12)C(=O)OCc1cc(C(F)(F)F)cc(C(F)(F)F)c1	0.108

Compound	LC3 puncta (log2)
COC(=O)C1=C(C)NC(C)=C(C(=O)OCCSc2ccccc2)C1C (stereo not given)	0.664
O=C1CN(/N=C/c2ccc(-c3ccc([N+](=O)[O-])cc3)o2)C(=O)N1 [Dantrolene, sodium salt]	0.404
Fc1ccc(C(c2ccc(F)cc2)N2CCN(C/C=C/c3ccccc3)CC2)cc1 [Flunarizine dihydrochloride]	0.536
O=C(O)c1cc(O)c2ccc(Cl)cc2n1 [7-Chlorokynurenic acid]	0.316
CCOC(=O)C1=C(C)NC(C)=C(C(=O)OC)C1c1cccc([N+](=O)[O-])c1 (stereo not given) [Nitrendipine]	0.513
c1ccc2oc(C3=NCCN3)cc2c1 [2-BFI hydrochloride]	-0.32
NCC(O)(CS(=O)(=O)O)c1ccc(Cl)cc1 (stereo not given) [2-Hydroxysaclofen]	0.449
O=S(=O)(c1cccc2cnccc12)N1CCCNCC1 [Fasudil hydrochloride]	0.726
COCCOC(=O)C1=C(C)NC(C)=C(C(=O)OC(C)C)C1c1cccc([N+](=O)[O-])c1 (stereo not given) [Nimodipine]	0.885
Clc1cccc(Nc2nnc(-c3ccccc3)c3ccccc23)c1	0.446
CC(=O)N1CCN(C)CC1 [1-Acetyl-4-methylpiperazine hydrochloride]	0.372
CN(C)CCCSC(=N)N [Dimaprit dihydrochloride]	0.561
OCCN(CCO)c1nc(N2CCCCC2)c2nc(N(CCO)CCO)nc(N3CCCCC3)c2n1 [Dipyridamole]	-0.141
CC(C)NCC(O)c1ccc2ccccc2c1 (stereo not given) [Pronethalol hydrochloride]	0.862
CSc1ccc2c(c1)C(N1CCN(C)CC1)Cc1ccccc1S2 (stereo not given) [Methiothepin maleate]	-0.129
COc1cc2nc(N3CCN(C(=O)c4ccco4)CC3)nc(N)c2cc1OC [Prazosin hydrochloride]	0.478
O=[N+]([O-])c1cccc2c(Br)[nH]nc12 [3-Bromo-7-nitroindazole]	0.697
NC(=O)c1cccc(N)c1 [3-Aminobenzamide]	0.645
CC(C)NCC(O)COc1cccc2ccccc12 (stereo not given) [Propranolol hydrochloride]	1.08
NC(=O)CCCCn1ccc(NC(N)=NCC(F)(F)F)n1	0.72

Reference: the supplement of paper PMC12532568
